# Bioassay records deposited in PubChem BioAssay by National Center for Advancing Translational Sciences (NCATS).
# Luc counter: counter-screen: inhibitors of Kinase-Glo firefly luciferase; Potency, µM (doses to about 38.3 µM), inactives show at the top dose activity change, negative = inhibition, actives largely listed as inhibitors; Kinase-Glo luciferase, ATP luminescence, 8 min; AID 1379; 200,000 tested, 0.28% active; Q27757; note: % is set by controls: 0 for no effect and ±100 for the full control effect; nearly all actives have a fitted effect of over 60% in size
#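 Kinase-Glo luciferase light output from ATP and luciferin was measured with 10 uM ATP, within the enzyme's linear range. Buffer: 50 mM imidazole pH 7.2, 50 mM KCl, 7 mM MgCl2, 0.01% Tween 20, 0.05% BSA; luminescence read after 8 min at ambient temperature.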
# ELG1 genotoxic: inducers of genotoxicity in HEK293T ELG1-luciferase cells. HEK293T ELG1-luciferase reporter, luminescence, 16 h. Potency, µM (highest dose often 46 µM), for the others: top-dose activity change, positive = activation, most hits filed as activators. 330,000 tested, 1.3% active. AID 504466; note: % of control where 0% means no effect; nearly all actives have a fitted effect of over 60% in size
#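 Genotoxicity was scored as increased ELG1-luciferase reporter signal, measured by ONE-Glo luminescence (30 min, room temperature). Compound or vehicle exposure of the HEK293T reporter cells lasted 16 hr at 37°C.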
# FLuc counter: inhibits or activates purified firefly luciferase, miR-21 counter-screen. P08659. purified FLuc, Km substrates, luminescence inhibition. Potency, µM (series often up to 57.5 µM), for the others: at the highest dose activity change, negative = inhibition, actives largely listed as inhibitors. 360,000 tested, 6.9% active. AID 588342;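 note: plate controls were vehicle for no effect and reference inhibitor for full effect; nearly all actives have a fitted effect of over 55% in size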
# Target sequence (P08659 whole entry, looked up): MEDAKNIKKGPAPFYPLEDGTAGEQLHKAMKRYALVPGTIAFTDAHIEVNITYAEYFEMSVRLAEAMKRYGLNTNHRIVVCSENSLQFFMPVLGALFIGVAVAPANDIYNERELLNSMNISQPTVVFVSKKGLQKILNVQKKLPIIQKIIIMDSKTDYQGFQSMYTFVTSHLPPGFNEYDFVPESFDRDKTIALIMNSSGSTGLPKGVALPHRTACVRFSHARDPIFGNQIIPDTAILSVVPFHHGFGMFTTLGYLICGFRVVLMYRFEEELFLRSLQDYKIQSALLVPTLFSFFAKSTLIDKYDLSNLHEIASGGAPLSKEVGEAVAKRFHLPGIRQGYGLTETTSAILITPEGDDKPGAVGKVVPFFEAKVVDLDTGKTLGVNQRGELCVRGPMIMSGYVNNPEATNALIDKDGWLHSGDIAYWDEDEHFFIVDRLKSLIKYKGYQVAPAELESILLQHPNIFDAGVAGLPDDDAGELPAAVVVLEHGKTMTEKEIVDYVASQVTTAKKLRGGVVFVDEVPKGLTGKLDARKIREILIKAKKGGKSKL
#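 Purified P. pyralis luciferase, 10 nM final, with Km-level 10 uM D-luciferin and 10 uM ATP in 50 mM Tris acetate pH 7.5, 10 mM Mg acetate, 0.01% Tween-20, 0.05% BSA; 6-point qHTS titration about 60 µM downward; luminescence read.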
# Rab9 promoter act: activators of Rab9 promoter. Huh7 Rab9 promoter-luciferase reporter, luminescence, 24 h. Potency, µM (doses to about 9.22 µM), for inactives: at the top dose activation, negative = inhibition, hits mostly activators. 320,000 tested, 2.8% active. AID 485297; note: % of control where 0% means no effect; nearly all actives have a fitted effect of over 60% in size
#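 Promoter activation is measured as luciferase luminescence in Huh7 cells stably transfected with a Rab9 promoter–luciferase construct, following 24 h compound exposure at 37 °C and 10 min reagent incubation at ambient temperature.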
# SMN2 splice up: increases expression of the SMN2 splice variant; AID 1458; HEK293 SMN2-luciferase splicing reporter, luminescence, 30-36 h; Potency, µM (titrated, usually from 46.1 µM), for inactives: top-dose activity change, positive = activation, most hits filed as activators; 210,000 tested, 2.8% active; note: % of control where 0% means no effect; nearly all actives have a fitted effect of over 55% in size
#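 HEK293 cells carry an SMN2 […]–luciferase reporter in which exon 7 inclusion puts luciferase in frame. Cells were plated 10-12 h before compound addition, then incubated 30-36 h at 37C. ONE-Glo luminescence was read; sodium butyrate at 4.5 mM final served as control.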
# NPC1 prom act: NPC1 promoter activation | Huh7 NPC1 promoter luciferase reporter, 24 h | Potency, µM (top dose mostly 9.22 µM), for the others: at the top dose activation, actives largely listed as activators | 320,000 tested, 2.4% active; note: % of control where 0% means no effect; nearly all actives have a fitted effect of over 60% in size
#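 In 1536-well qHTS, Huh7 cells harboring an NPC1 promoter–luciferase construct received compound for 24 h; activation was quantified by luminescence following luciferase reagent addition.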
# * marks the source's active call; other numbers are inactive results; ? = inconclusive; nt = not tested or not shown; [ ] = remark or other dose. An excerpt weighted towards active compounds, which were near 7.4% of everything screened. Calls come from the whole dose curve; as a rule, active = well fitted curve in the direction sought with a large enough effect; inconclusive = small, poorly fitted or top-dose-only effect, or another doubt; inactive = no such curve, though single readings can be large; an effect the other way counts as inactive or inconclusive. Potency is the fitted concentration of half-maximal effect.
SMILES,Luc counter,ELG1 genotoxic,FLuc counter,Rab9 promoter act,SMN2 splice up,NPC1 prom act
O=C(O)c1ccc(N/N=C/c2ccnc3ccccc23)cc1,nt,?,1.3µM*,?,nt,0.56µM*
COc1ccc(C(=O)N(O)c2ccccc2)cc1,-1%,nt,nt,nt,3%,nt
CNC(=O)C1CCC(Cn2c(=O)c3sccc3n(CC(=O)Nc3ccc(C)c(F)c3)c2=O)CC1 (stereo unspecified),nt,nt,-6%,nt,nt,nt
Cn1ncc2cc(NC(=S)NC(=O)c3ccccc3)ccc21,-7%,9%,12µM*,2µM*,20%,2µM*
CC(C)c1ccc(-c2noc(SCC(=O)N3CCCCC3C)n2)cc1 (stereo unspecified),nt,nt,3µM*,nt,nt,nt
COc1cccc(CNC(=O)CCc2nnc3n(CC(C)C)c(=O)c4ccccc4n23)c1,nt,nt,-1%,nt,-8%,nt
Cc1cccc(C(=O)OCC(=O)N2CCCCCC2)c1O,nt,?,nt,3.2µM*,nt,3.2µM*
Cc1ccc2nc(SCC(=O)c3ccccc3)nc(=O)n2c1,nt,?,11µM*,?,nt,2.5µM*
COc1ccc(NC(=O)/C(C#N)=C/c2ccc(C)o2)cc1,nt,nt,2.7µM*,nt,13µM*,nt
CCCOc1ccc(C(=O)CCC(=O)OCC(=O)Nc2cccc(S(N)(=O)=O)c2)cc1,nt,2%,11µM*,-6%,nt,0%
CCc1ccc(NC(=O)c2cc3c(=O)n(Cc4cccs4)ccc3nc2C)cc1,nt,nt,-2%,nt,nt,nt
Cc1ccc(-c2nnc(Nc3ccc(C(=O)N(C)C)cc3)c3ccccc23)cc1S(=O)(=O)NC(C)(C)CO,nt,3%,21µM*,15%,nt,5%
Nc1ccc2nc(-c3ccc(-c4nc5ccc(N)cc5[nH]4)cc3)[nH]c2c1,nt,-5%,-16%,-1%,nt,-6%
CCN(CC)S(=O)(=O)c1cccc(C(=O)N/N=C/c2c(C)nn(-c3ccccc3)c2Cl)c1,1%,8%,3%,-1%,-20%,3%
CC(=O)Cc1nsc(NC(=O)c2ccc(-c3ccc(F)cc3)o2)n1,0%,1%,6µM*,16%,2%,-2%
CC1(C)SC(=S)N(NC(=O)Nc2ccccc2)C1N(O)C(=O)Nc1ccccc1 (stereo unspecified),-2%,-1%,0%,9%,0%,0%
Brc1ccccc1-c1nnc(-c2cccnc2)o1,0%,18µM*,15µM*,?,2%,?
CCOC(=O)Cc1csc(NC(=S)NC(=O)c2ccc(C)cc2)n1,nt,2%,12µM*,-18%,nt,-13%
Cc1ccc(C)c(CN2C(=O)c3ccccc3Sc3ccc(C(=O)NCc4ccco4)cc32)c1,nt,nt,-3%,nt,nt,nt
O=C(Nc1nnc(SCC(=O)N2CCOCC2)s1)c1ccccc1,-3%,?,2.7µM*,?,14µM*,30%
COc1cc(NC(=O)COc2c(C)cc(C)cc2[N+](=O)[O-])c(OC)cc1Cl,-1%,-1%,6%,-2%,1%,-1%
COc1ccc(-n2c(-c3ccc(C)cc3)cc3c2CC(C)(C)CC3=O)c(OC)c1,nt,nt,2%,nt,-20%,nt
CCCCOc1ccc(-c2nnc(N)s2)cc1,0%,?,7.6µM*,?,20%,28%
COc1ccc(NC(=O)N2CCCCC2)cc1,-4%,?,-22%,24%,?,17%
CN(CC(=O)Nc1cccc(F)c1)C(=O)c1ccc(OCc2cn3ccccc3n2)cc1,nt,5%,nt,nt,nt,nt
SMILES,Luc counter,ELG1 genotoxic,FLuc counter,Rab9 promoter act,SMN2 splice up,NPC1 prom act
O=C(CSc1nnc2ccccn12)c1ccc(Cl)cc1,-2%,?,?,3.5µM*,-8%,23%
CCCCN1CCC[C@@H]1CNC(=O)c1cc(C#N)c2ccccc2c1OC,-1%,nt,nt,nt,nt,nt
COc1ccc(Nc2nc(N)nc(CSCCO)n2)cc1,1%,?,?,3%,13%,19%
COc1ccc(C/C(O)=C(\C#N)c2nc3ccccc3s2)cc1,0%,-8%,?,-3%[1.84 µM],-45%,-4%
Cn1cccc1CC(=O)N/N=C/c1ccc(C(C)(C)C)cc1,nt,15%,17µM*,?,nt,27%
COc1ccc(C(=O)NCCn2cc(SCC(=O)NCc3ccco3)c3ccccc32)cc1,1%,5%,17µM*,?,-50%,20%
CCn1c(C)cc(C(=O)COC(=O)c2ccccc2[N+](=O)[O-])c1C,nt,-6%,nt,nt,nt,nt
CCCOC(=O)c1ccc(NC(=O)C2CCCO2)cc1 (stereo unspecified),-1%,?,?,4µM*,?,?
NC(=O)c1ccc(NC(=O)C2CCCO2)cc1 (stereo unspecified),6%,-1%,-2%,-1%,-1%,-4%
COC(=O)c1ccc(NC(=O)Cc2ccc(C)cc2)cc1,-4%,1%,0%,4%,-11%,5%
COc1cccc(CNC(=O)c2cccc(Br)c2)c1,1%,0%,-11%,0%,-4%,9%
COc1ccc2occ(C(=O)c3cccs3)c2c1,-10%,6.5µM*,6µM*,?,-12%,?
CN(c1ccc(O)cc1)S(=O)(=O)c1ccc2ccccc2c1,nt,?,19µM*,4µM*,nt,?
NCCNC(=O)c1c(NC(=O)c2ccccc2)sc2c1CCCC2,nt,11%,?,-3%,nt,-2%
OCC1O[C@H]([S-])[C@H](O)[C@@H](O)[C@@H]1O.[Au+] (stereo partly specified),nt,nt,nt,-6%[46.1 µM],nt,4%[46.1 µM]
Cc1cc(/C=N\NC(=O)COc2cccc3cccnc23)c(C)n1-c1ccccc1,-2%,1%,1.3µM*,-6%,nt,-1%
O=C(Nc1cc(F)ccc1F)N1CCC(CN2CCCC2)CC1,nt,nt,1%,nt,nt,nt
O=C(Cn1cc(C(=O)C2CC2)c2ccccc21)Nc1ccc(Br)cc1,nt,nt,3%,nt,-6%,nt
O=C(NCC1CCCN(C(=O)c2cccnc2)C1)c1ccc(-c2ccccc2)cc1 (stereo unspecified),0%,-3%,?,-3%,nt,-1%
O=C(CN1CCN(C(c2ccccc2)c2ccccc2)CC1)Nc1ccc(N2CCOCC2)cc1,0%,-2%,-2%,-5%,13µM*,-1%
CC(=O)Nc1ccc2c(c1)OCO2,1%,-1%,-2%,1%,6%,-3%
NCC(O)COc1cccc2ccccc12 (stereo unspecified),nt,nt,nt,nt,-8%,nt
CCCCOc1ccc(C2c3c(oc4ccc(C)cc4c3=O)C(=O)N2CCCN(C)C)cc1OCC (stereo unspecified),nt,nt,0%,nt,0%,nt
Cc1cc(-c2ccccc2)nc(N/N=C/c2ccccc2F)n1,nt,3%,11µM*,?,nt,?
Cc1cccc(-c2cnn(-c3ccccc3)c2N)c1,nt,?,6.7µM*,3.5µM*,nt,?
CC(=O)OCc1nc2ccccc2s1,-3%,?,5.4µM*,15%,-5%,14%
